Inconclusive results are not listed. Where a call stands in place of a potency, no number is given. Calls of active or inactive are those of the source. Calls come from the whole dose curve; as a rule, active = well fitted cell-killing curve with a large enough effect in the repeat runs; inconclusive = weak or mixed curves; inactive = flat fitted curve, though single readings scatter.

In PubChem BioAssay (Tox21) one finds Potency and activity change, negative = cytotoxicity data, which are given here for 40 compounds.

The test can be described thus: qHTS assay to identify small molecule antagonists of the estrogen receptor beta (ER-beta) signaling pathway - cell viability counter screen (AID 1259382). Note: nearly all actives have a fitted effect of over 55% in size. Conditions: ER-beta-UAS-bla HEK293T viability, CellTiter-Glo luminescence, 16 h; series mostly up to 92.4 µM. The text has this:
U.S. Tox21 Program National Center for Advancing Translational Sciences [NCATS] NIH Chemical Genomics Center [NCGC] U.S. Environmental Protection Agency [EPA] National Institutes of Environmental Health Sciences [NIEHS] National Toxicology Program [NTP] U.S. Food and Drug Administration [FDA] Tox21 Assay Overview: Estrogen receptor (ER), a nuclear hormone receptor, plays an important role in development, metabolic homeostasis and reproduction. Two subtypes of ER, ER-alpha and ER-beta, have similar expression patterns with some uniqueness in both types. Endocrine disrupting chemicals (EDCs) and their interactions with steroid hormone receptors like ER causes disruption of normal endocrine function. To identify the compounds that inhibit ER signaling, an ER-beta-UAS-bla GripTite cell line (Life Technologies, Madison, WI, USA) containing a beta-lactamase reporter gene under the control of an UAS response element was used to screen Tox21 10K compound library. The cytotoxicity of the Tox21 compound library against the ER-beta-bla cell line was tested in parallel by measuring the cell viability using CellTiter-Glo assay in the same wells.
Tox21 Assay Protocol Summary: ER-beta-UAS-bla HEK293T cells were dispensed at 2,000 cells/4 uL of assay medium containing 2% charcoal stripped FBS per well into black wall/clear-bottom 1536-well plates using a Multidrop Combi (ThermoFisher Scientific, Waltham, MA) dispenser. After the assay plates were incubated at a 37C and 5% CO2 for 6 hr, 23 nL of compounds dissolved in DMSO, positive controls or DMSO only was transferred to the assay plate by a Pintool station (Kalypsys, San Diego, CA), followed by addition of 1 uL (1nM as final concentration) of 17-beta-estradiol (E2) in assay medium using a Flying Reagent Dispenser (FRD, Aurora Discovery, San Diego, CA). The plates were incubated at 37C and 5% CO2 for 16 hr. Then 1 uL of LiveBLAzer B/G FRET substrate was added using a Flying Reagent Dispenser, the plates were incubated at room temperature for 2 hours, and fluorescence intensity was measured by an Envision plate reader (PerkinElmer, Shelton, CT). For cell viability readout that measures cytotoxicity, 4 uL/well of CellTiter-Glo reagent was added into the assay plates using a FRD. After 30 min incubation at room temperature, the luminescence intensity in the plates was measured using a ViewLux (PerkinElmer) plate reader.
In general terms: qHTS replaces the single test concentration by a dilution series.
As for `COC(=O)CC(C)=O`, the Potency result is “inactive”.

Turning to `COC(=O)[C@@H](N)Cc1ccc(O)c(O)c1`, the Potency result is “inactive”.

As to `CCn1nc(C(=O)O)c(=O)c2cc3c(cc21)OCO3`, the Potency entry is “inactive”.

Take `FC1(F)C(F)(F)C(F)(F)C2(F)C(F)(F)C(F)(F)C(F)(F)C(F)(F)C2(F)C1(F)F` (stereo not given): the Potency entry was “inactive”.

With `O=C1CCCC(=O)C1`, the Potency result was “inactive”.

Regarding `CN1CCC(=C2c3ccccc3CC(=O)c3sccc32)CC1`, the Potency result is “inactive”.

Turning to `C=C[Si](OC(=C)C)(OC(=C)C)OC(=C)C`, the Potency result was “inactive”.

For the compound `O=c1n(CCO)c(=O)n(CCO)c(=O)n1CCO`, the Potency result is “inactive”.

As to `COc1ccc2c(c1)c(CC(=O)OCC(=O)O)c(C)n2C(=O)c1ccc(Cl)cc1`, the Potency entry was “inactive”.

On to `O=[N+]([O-])c1ccc(F)cc1F`, for which the Potency entry was “inactive”.

Consider `Nc1nc2c(ncn2COC(CO)CO)c(=O)[nH]1`, for which the Potency result was “inactive”.

`CCOC(=O)c1c(C)n(C)c2ccc(O)cc12`: the Potency result is “inactive”.

For `N=C(N)c1ccccc1`, the Potency entry is “inactive”.

Regarding `CC(=O)Nc1c(I)cc(I)c(C(=O)O)c1I`, the Potency entry is “inactive”.

For `NC(CSCC(=O)O)C(=O)O` (stereo not given), the Potency entry was “inactive”.

With `CCOC(=O)C(=O)OCC`, the Potency entry is “inactive”.

Regarding `CCO[Si](CCC1CCC2OC2C1)(OCC)OCC` (stereo not given), the Potency entry is “inactive”.

As to `O=C(O)CN(CCOCCOCCN(CC(=O)O)CC(=O)O)CC(=O)O`, the activity change, negative = cytotoxicity is 2.26% [at 0.349 µM] (inactive).

On to `Nc1cc(=O)[nH]c(N)n1`, for which the Potency entry is “inactive”.

Consider `CCCCOCCOCCOCc1cc2c(cc1CCC)OCO2`, for which the Potency entry was “inactive”.

`CCOC(=O)c1cccc(N)c1`: the Potency result was “inactive”.

Turning to `CN1N=C(C(N)=O)CCC1=O`, the Potency result was “inactive”.

Turning to `CC(C)(C)c1nnc(NS(=O)(=O)c2ccccc2)s1`, the Potency entry was “inactive”.

As to `N[C@H]1CN(c2c(F)cc3c(=O)c(C(=O)O)cn(C4C[C@H]4F)c3c2Cl)CC12CC2` (stereo not given in full), the Potency result was “inactive”.

On to `CC1(C)C(O)C(C)(C)C1O` (stereo not given), for which the Potency result is “inactive”.

For `CCO/C([O-])=N/c1c[n+](N2CCOCC2)no1`, the Potency entry is “inactive”.

On to `CN1CC(=O)NC1=N`, for which the Potency result is “inactive”.

With `Nc1ccccc1S(=O)(=O)O`, the Potency entry is “inactive”.

In the case of `NCCCNCCSP(=O)(O)O`, the activity change, negative = cytotoxicity is 1.8% [at 8.39 µM] (inactive).

Regarding `CC(C[N+](C)(C)C)OC(N)=O` (stereo not given), the Potency result is “inactive”.

With `COC(=O)c1ccc(C)cc1C1=NC(C)(C(C)C)C(=O)N1` (stereo not given), the Potency entry was “inactive”.

For `NS(=O)(=O)c1cc2c(cc1Cl)NC(C1CC3C=CC1C3)NS2(=O)=O` (stereo not given), the Potency entry was “inactive”.

`C=C(C)C(=O)OCCCCCCCC(C)C`: the Potency entry is “inactive”.

As to `C=CCOCC(CC)(CO)COCC=C`, the Potency result was “inactive”.

With `CN1C(=O)N(C)C(O)C1O` (stereo not given), the Potency result was “inactive”.

For `Nc1c[n+](N2CCOCC2)no1`, the Potency result was “inactive”.

Consider `NC(=O)COCCN1CCN(C(c2ccccc2)c2ccc(Cl)cc2)CC1` (stereo not given), for which the Potency entry is “inactive”.

`CCCCCCCCCCCCCCCCC`: the Potency entry is “inactive”.

Take `NCCc1cnc[nH]1`: the Potency entry is “inactive”.

On to `CCCN(CCC)CCc1cccc2c1CC(=O)N2`, for which the Potency result is “inactive”.
